In PubChem BioAssay (NCI) one finds growth data, which are given here for 14 compounds.

About 83,000 compounds went through this panel and 20% of them were active in at least one assay; those are over-represented in the sample as a whole.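 Each cell line was grown in a 96-well plate and treated with one concentration of compound for 48 hours. Values below 10 were considered active.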 Unmarked numbers belong to inactive results. Calls of active or inactive are those of the source.

Among the test systems are T-47D breast; BT-549 breast; MDA-MB-435 melanoma; SW-620 colon; MCF7 breast; HCT-116 colon; HCC-2998 colon; KM12 colon.
What all share (assay): NCI-60 one-dose screen, 48 h (100 = growth as untreated, 0 = no growth, -100 = all killed)
Details in all cases: 10 µM unless noted

Take `Cc1n[nH]c2ccc(Br)cc2c1=O`: the growth with T-47D breast was 94.6%; in the assay on BT-549 breast it was 95.7%; in the assay on MDA-MB-435 melanoma, 107%; with SW-620 colon it was 113%; in the assay with MCF7 breast it was 108%; in the assay with HCT-116 colon, 98.7%. For the same compound, the results for the growth with HCC-2998 colon and in the assay with KM12 colon were 107% and 95.9%, respectively.

For the compound `O=C(NC(Cc1nnc2n(Cc3ccccc3)c(=O)c3c4c(sc3n12)CCCC4)c1ccccc1)c1ccccc1` (configuration not stated), the growth with T-47D breast was 102%; with BT-549 breast, 100%; in the assay with MDA-MB-435 melanoma, 105%; with SW-620 colon, 101%; with MCF7 breast, 97.9%; in the assay on HCT-116 colon it was 81.4%. The growth with HCC-2998 colon and in the assay with KM12 colon was 108% each time.

As for `Cn1c(=O)c2[nH]c(SCC(=O)Nc3ccc(C(=O)/C=C/c4ccccc4Cl)cc3)nc2n(C)c1=O`, the growth in the assay on T-47D breast is 92.4%; with BT-549 breast it was 83.3%; with MDA-MB-435 melanoma, 92%; in the assay with SW-620 colon it was 95.8%; with MCF7 breast it was 69.4%; in the assay on HCT-116 colon, 58.5%. The growth with HCC-2998 colon is 106%; in the assay on KM12 colon, 97.9%.

Regarding `Cc1ccc(-c2csc(N(C(=O)N3CCN(c4cc5c(cc4F)c(=O)c(C(=O)O)cn5C4CC4)CC3)c3ccccc3)n2)cc1`, the growth in the assay with T-47D breast is 13%; in the assay on BT-549 breast, -2.16% (active); in the assay on MDA-MB-435 melanoma, 14.9%; in the assay on SW-620 colon it was 19.1%; with MCF7 breast it was 7.97% (active); in the assay with HCT-116 colon, 6.17% (active). The values for the growth in the assay with HCC-2998 colon and with KM12 colon were 13.1% and 4.3% (active), respectively.

Regarding `COc1ccc2cc(-c3ccnc4c(N=Nc5ccc(Cl)cc5)c(N)nn34)ccc2c1`, the growth is 94.5% with T-47D breast; 99.9% in the assay on BT-549 breast; 105% with MDA-MB-435 melanoma; 101% in the assay with SW-620 colon; 97.3% with MCF7 breast; 99.7% with HCT-116 colon. The values for the growth with HCC-2998 colon and in the assay with KM12 colon were 97.6% and 103%, respectively.

Turning to `CC(=C(c1ccc(OCCN2CCCCC2)cc1)c1ccc(OCCN2CCCCC2)cc1)c1ccc(Cl)cc1`, the growth is -72.6% (active) in the assay on T-47D breast; -87% (active) with BT-549 breast; -96.6% (active) in the assay with MDA-MB-435 melanoma; -84.8% (active) with SW-620 colon; -85.4% (active) in the assay on MCF7 breast; -88.9% (active) in the assay on HCT-116 colon. In addition, the growth in the assay with HCC-2998 colon was -93.4% (active); in the assay with KM12 colon it was -84.9% (active).

Turning to `O=C(Cc1cccc(OC(F)(F)F)c1)Nc1ccc(CCCCc2nnc(NC(=O)Cc3ccccn3)s2)nn1`, the growth in the assay on T-47D breast was 30.3%; in the assay on BT-549 breast, 48.7%; with MDA-MB-435 melanoma, 85.1%; in the assay on SW-620 colon, 100%; in the assay with MCF7 breast, 79.7%; in the assay on HCT-116 colon, 40%. Moreover, the growth is 91% with HCC-2998 colon and 69.4% in the assay on KM12 colon.

For `COc1ccc(-c2cc(-c3ccccc3)nc(N3CCN(CCNc4ccnc5cc(Cl)ccc45)CC3)n2)cc1`, the growth in the assay with T-47D breast was -48% (active); in the assay on BT-549 breast, 72.8%; with MDA-MB-435 melanoma, -72.1% (active); in the assay with SW-620 colon it was -75.4% (active); in the assay on MCF7 breast it was -84.8% (active); in the assay on HCT-116 colon, -73.8% (active). Besides, the values for the growth in the assay on HCC-2998 colon and in the assay with KM12 colon were -81.5% (active) and -26.9% (active), respectively.

With `COc1cc(C2C(C(=O)OCc3ccccc3)=C(C)NC(C)=C2C(=O)OCc2ccccc2)cc(OC)c1OC`, the growth in the assay with T-47D breast was 11.9%; with BT-549 breast, 34%; with MDA-MB-435 melanoma, 27.3%; in the assay on SW-620 colon, 40.3%; in the assay with MCF7 breast, 10.4%; in the assay on HCT-116 colon, 17.1%. The growth in the assay on HCC-2998 colon is 52%; with KM12 colon it was 19.4%.

With `COc1cc(/C=C/C(=O)/C=C(O)/C=C/c2ccc(OC(=O)C34CC5CC(CC(C5)C3)C4)c(OC)c2)ccc1OC(=O)C12CC3CC(CC(C3)C1)C2`, the growth was 97.9% with T-47D breast; 104% in the assay with BT-549 breast; 106% with MDA-MB-435 melanoma; 98.4% in the assay with SW-620 colon; 98.5% in the assay on MCF7 breast; 89.9% in the assay with HCT-116 colon. For the same compound, the growth in the assay with HCC-2998 colon was 106%; in the assay with KM12 colon, 113%.

On to `Cc1ccc(C2CC(c3nc(-c4ccc(Cl)cc4)oc3C)=NN2C(=O)c2ccncc2)cc1` (configuration not stated), for which the growth is 77.7% in the assay on T-47D breast; 96% in the assay with BT-549 breast; 88.7% in the assay on MDA-MB-435 melanoma; 93.4% with SW-620 colon; 84.1% with MCF7 breast; 94.8% in the assay with HCT-116 colon. Moreover, the growth in the assay with HCC-2998 colon was 97.6%; with KM12 colon, 88.3%.

On to `N=C(N)c1ccc(-c2ccc(-c3cc(Cl)cc(Cl)c3)s2)nc1`, for which the growth was 84.2% in the assay with T-47D breast; 97.5% in the assay with BT-549 breast; 44.6% in the assay with MDA-MB-435 melanoma; -59.2% (active) in the assay with SW-620 colon; -47% (active) with MCF7 breast; -73.6% (active) in the assay on HCT-116 colon. Further, the growth with HCC-2998 colon was 28.1%; with KM12 colon it was -75.3% (active).

As for `CCOC(=O)C1=C(C)/C(=C\c2[nH]c(C)c(C(=O)OCC)c2C)N=C1C`, the growth with T-47D breast was 66.8%; in the assay with BT-549 breast it was 98.1%; in the assay with MDA-MB-435 melanoma, 80.6%; in the assay with SW-620 colon, 2.24% (active); in the assay with MCF7 breast, 88.2%; in the assay with HCT-116 colon it was 74.5%. The growth is 109% in the assay on HCC-2998 colon and 81.9% in the assay on KM12 colon.

On to `CCN1C(=O)N(CC)C2Nn3c(s/c(=C\c4ccccc4Br)c3=O)=NC21` (configuration not stated), for which the growth in the assay with T-47D breast is 62.1%; in the assay with BT-549 breast it was 19%; with MDA-MB-435 melanoma, -62.1% (active); in the assay on SW-620 colon, 17.4%; in the assay with MCF7 breast, 16.7%; in the assay with HCT-116 colon, 11.2%. Further, the growth in the assay with HCC-2998 colon is 24.4%; with KM12 colon, 7.48% (active).
